# Results reported in PubChem BioAssay AID743287 (Broad Institute, 2014).
# Values joined by “and” are separate entries in the source; they are usually repeats but may differ in a detail not shown here. Equal values may be shown once. Hit rate of the full screen: of about 370,000 compounds, about 2,300 (0.62%) were called active. The list comes from a sample in which actives are over-represented; it also holds similar structures and randomly drawn compounds. Unmarked numbers belong to inactive results.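 Rule for the calls: active = lowest replicate activation of at least 40%, so every replicate reaches that level; inactive = the rest.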
# Test: GLuc luminescence reporter in INS-1E cells, primary screen for activators of glucose-dependent secretion of insulin (AID 743287);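 note: 0% = median of neutral control wells and 100% = median of IBMX positive control wells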
# Conditions: INS-1E GLuc reporter insulin secretion, 2-3 h, at 16.6 µM, active compounds read high
row,SMILES,activation
1,COC(=O)C1=C(C)NC(=S)NC1c1ccc(OCC(=O)N2CC(C)OC(C)C2)c(OC)c1 (centres undefined),8.95%
2,CC(C)C#Cc1ccc([C@H]2[C@@H](C#N)N(C(=O)CN(C)C)[C@H]2CO)cc1,1.29%
3,COc1ccc(CC(N)c2csc(NC(=O)Nc3ccc(C(C)C)cc3)n2)cc1 (centres undefined),193% (active)
4,CCCCCc1c(Cc2ccccc2)ncn1CCc1ccccc1OC,70% (active)
5,O=C(Nc1ccc(S(=O)(=O)Nc2ncccn2)cc1)c1cncc(Br)c1,1.33%
6,COc1cccc(S(=O)(=O)N2CCC3(CC2)CN[C@H](CO)c2c3c3ccc(OC)cc3n2C)c1,-2.73%
7,O=C(N[C@H](Cc1ccccc1)C(=O)N1CCCN(Cc2cccs2)CC1)[C@H]1O[C@@H](n2ccc(=O)[nH]c2=O)[C@H](O)[C@@H]1O,13%
8,CCOc1ncccc1C(=O)NCCc1ccc(OC)cc1,35.2%
9,CC(Sc1nc2cc(Cl)ccc2s1)C(=O)Nc1ccc2c(c1)OCO2 (centres undefined),-18.8%
10,COc1ccc(CN2CCCCC2C)cc1OC (centres undefined),11.6%
11,O=C(Cc1cccnc1)N1CC(=O)N2[C@@H](CO)[C@@H](c3ccc(C#CC4CCCCC4)cc3)[C@@H]2C1,-3.29%
12,COc1ccccc1CN1[C@@H]2CNC[C@H]1C2c1ccc(-c2cccc(C#N)c2)cc1 (some centres undefined),0.586% and -8.29%
13,COc1ccc(/C=C/C(=O)Nc2ccc(C34CC5CC(CC(O)(C5)C3)C4)cc2)cc1OC,11.4%
14,COc1ccc(/C=C/C(=O)Nc2ccc3c(c2)OCCO3)cc1OC,53.8% (active)
15,C[C@@H]1CCCCO[C@@H](CN(C)Cc2ccc(C(=O)Nc3ccccc3N)cc2)[C@H](C)CN([C@H](C)CO)C(=O)c2cc(N(C)C)ccc2O1,4.89%
16,C[C@@H]1CCCCO[C@@H](CN(C)S(=O)(=O)c2cn(C)cn2)[C@H](C)CN([C@@H](C)CO)C(=O)c2cc(NC(=O)Nc3ccccc3)ccc2O1,20.9%
17,COCC(=O)N(C)C[C@H]1Oc2cc(C#CC(C)C)ccc2S(=O)(=O)N([C@H](C)CO)C[C@@H]1C,1.27%
18,COCCNC(=S)N(Cc1cccnc1)Cc1ccc(OC)c(OC)c1,53.5% (active)
19,CCCCCc1c(-c2ccc(OC)c(OC)c2)ncn1CCc1ccccc1OC,-29.6%
20,CNC[C@H]1Oc2cc(C#CCOC)ccc2S(=O)(=O)N([C@@H](C)CO)C[C@H]1C,4.43%

row,SMILES,activation
1,CO[C@H]1CN(C)C(=O)c2ccc(NC(=O)c3cc(C)on3)cc2OC[C@@H](C)NC[C@@H]1C,14.3%
2,C[C@H](NC(=O)[C@@H]1[C@@H](CO)[C@@H]2Cn3c(ccc(-c4cccc(F)c4)c3=O)[C@@H]2N1C)c1ccccc1,-1.52%
3,CC(=O)Nc1cc(-c2cccc(CO)c2)cn2c(-c3cccc(C(F)(F)F)c3)cnc12,-3.82%
4,C[C@@H]1CN([C@H](C)CO)S(=O)(=O)c2ccc(C3=CCCC3)cc2O[C@H]1CN(C)C(=O)CC1CC1,-5.57%
5,COc1cccc(-c2ccc3n(c2=O)C[C@@H]2[C@@H](CO)[C@H](C(=O)NC4CCC4)[C@H]3N2C)c1,7.74%
6,COc1ccc(-c2ccccc2[C@H]2[C@@H](CO)N(C(=O)c3cccnc3)[C@H]2C#N)cc1,-2.16%
7,CCOC(=O)c1cc(-c2ccc(Cl)s2)nc2c1c(C)nn2C,60% (active)
8,CCCCc1c(-c2ccc(Cl)cc2)ncn1CCc1ccccc1OC,-9.43%
9,C[C@@H]1CN([C@H](C)CO)C(=O)c2cccc(NS(=O)(=O)c3cn(C)cn3)c2O[C@H]1CN(C)S(=O)(=O)c1ccc(Cl)cc1,12%
10,CCOc1ncccc1C(=O)Nc1ccc(S(=O)(=O)Nc2nc(C)cc(C)n2)cc1,65.9% (active)
11,CCCNC(=O)Nc1ccc2c(c1)OC[C@@H](C)N(CC1CCCC1)C[C@@H](C)[C@H](OC)CN(C)C2=O,-11.9%
12,CCCNC(=O)N1C[C@@H](O)COC[C@H]2O[C@H](CC(=O)N3CCC(Cc4ccccc4)CC3)CC[C@@H]21,2.87%
13,Cc1ccc2c(C)c(C(=O)N(C)CCC3CCCCO3)oc2c1C (centres undefined),0.532%
14,CC=Cc1ccc2n(c1=O)C[C@H]1[C@H](CO)[C@@H](C(=O)NC3CCCC3)[C@@H]2N1C(=O)c1cnccn1 (mixture of isomers),3.54%
15,CN(C)CC(=O)N1CC2(C1)[C@H](c1ccccc1)[C@H](CO)N2C(=O)C1CC1,10.8%
16,COc1ccc(/C=C/C2=CC(C)(C)NC(=S)N2)c(OC)c1,-2.56%
17,Cc1cc(NC(=O)COc2ccccc2C#N)no1,10.8%
18,Cc1ccc(S(=O)(=O)N(C)c2nc3ccccc3n3c(C(C)C)nnc23)cc1,66.1% (active)
19,O=c1[nH]c2ccccc2n1C1CCN(CCOc2ccccc2)CC1,-4.23%
